Measured values as given in PubChem BioAssay (NCATS).
Inconclusive results are not listed. A call without a number means that no potency is given here. Active and inactive are the calls of the source. Unless noted, calls follow the shape of the dose curve; as a rule, active = well fitted curve in the direction sought with a large enough effect; inconclusive = small, poorly fitted or top-dose-only effect, or another doubt; inactive = no such curve, though single readings can be large; an effect the other way counts as inactive or inconclusive.

Key:
[1] = qHTS to identify inhibitors of the type 1 interferon - major histocompatibility complex class I in skeletal muscle: primary screen against the NCATS Mechanism Interrogation Plate v5.0 (MIPE) Libary (AID 1347411); also: nearly all actives have a fitted effect of over 65% in size; also: potency is read from the fitted curve at half-maximal effect
Method in brief: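 Immortalized human C25cl48 myoblasts with HiBit knocked into endogenous HLA-B*08:01 were stimulated with 4.0 ng/ml IFN-beta and exposed to compounds (11-point 1:3 titration, top 46 uM final) for 24 hrs at 37 C; HiBiT lytic luminescence measured.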

[2] = biological target: Glutathione peroxidase 1 (Homo sapiens) (UniProt P07203); assay: Primary qHTS Assay for Inhibitors of Recombinant Selenoprotein Glutathione Peroxidase 1 (GPX1) (AID 1845191); also: nearly all actives have a fitted effect of over 65% in size
Method in brief: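 Recombinant GPX1 (10 nM final) was preincubated with compound for 30 min at room temperature, then reacted with 1 mM GSH, 0.5 mM CHP, 0.5 mM NADPH and 100 nM glutathione reductase; NADPH fluorescence (340/450 nm) was read at 0 and 15 min.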

[3] = biological target: Phospholipid hydroperoxide glutathione peroxidase GPX4 (Homo sapiens) (UniProt P36969); assay: Primary qHTS Assay for Inhibitors of Recombinant Selenoprotein Glutathione Peroxidase 4 (GPX4) (AID 1845192); details: outcome: dose series up to 50 µM unless noted; also: nearly all actives have a fitted effect of over 65% in size
Method in brief: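 GR-coupled readout: 100 nM GR, 1 mM GSH, 0.5 mM NADPH; NADPH fluorescence (ex 340/em 450 nm) read at t=0 and after 15 min RT. GPX4 200 nM, preincubated 30 min with compound; substrate 0.5 mM CHP.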

[4] = qHTS drug screen for cell cycle checkpoint inhibitors in PARPi-resistant BRCA-mutant ovarian cancer cell lines. (AID 1963452; calls by dose curve; also: potency is read from the fitted curve at half-maximal effect); details: PEO1/OlaR viability, CellTiter-Glo luminescence, 96 h; for Z-AUC: stronger effect = lower value
Method in brief: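 PEO1, PEO4 and PEO1/OlaR ovarian cancer cells, 600 per well, exposed 96 h at 37C to a dilution series. Viability read by CellTiter-Glo luminescence, normalized to DMSO and empty wells; activity summarized as Z-AUC.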

[5] = Primary qHTS for inhibitors of nuclear receptor binding SET domain protein 2 (NSD2) in an RCH-ACV wild type WT cells (2C) (AID 1645877); also: nearly all actives have a fitted effect of over 70% in size; also: potency is read from the fitted curve at half-maximal effect
[6] = NCATS anti-infectives library activity on HEK293 viability as a counter-qHTS vs the C. elegans viability qHTS (AID 1745854)
Method in brief: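 HEK293 cells, 1500 per well, exposed 24 hr at 37C in 5% CO2 to compounds in a 1:5 titration, up to 41.7 uM final. Viability read as CellTiter-Glo luminescence after 10 min at room temperature.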

[7] = measured here: PEO1 parental Z-AUC

Chain of Phospholipid hydroperoxide glutathione peroxidase GPX4 (Homo sapiens) (P36969 whole entry, looked up): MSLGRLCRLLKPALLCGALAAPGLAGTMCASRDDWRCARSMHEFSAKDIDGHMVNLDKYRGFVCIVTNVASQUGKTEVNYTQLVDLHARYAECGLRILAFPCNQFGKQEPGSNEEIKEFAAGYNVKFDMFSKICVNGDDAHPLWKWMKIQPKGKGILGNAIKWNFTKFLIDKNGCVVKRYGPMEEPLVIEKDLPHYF
Chain of Glutathione peroxidase 1 (Homo sapiens) (P07203 whole entry, looked up): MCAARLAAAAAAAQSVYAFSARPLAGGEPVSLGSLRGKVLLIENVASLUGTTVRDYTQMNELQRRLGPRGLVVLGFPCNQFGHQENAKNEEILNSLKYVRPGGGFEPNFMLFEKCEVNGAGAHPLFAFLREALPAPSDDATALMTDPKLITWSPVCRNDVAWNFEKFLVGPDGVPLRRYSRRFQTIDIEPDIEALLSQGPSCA

Row | Compound | Potency [1] | Potency [2] | Potency [3] | Z-AUC [4] | Z-AUC [4, 7] | Z-AUC ([4]; measured here: PEO4 Z-AUC) | Potency [5] | Potency [6] | Potency [4]
1 | Nc1cc(COc2c(Cl)cc(C[C@H](N)C(=O)O)cc2Cl)c2oc(-c3ccccc3)nc2c1 | inactive | inactive | inactive | -1.13 (inactive) | -0.255 | -0.878 |  |  | 
2 | COC(=O)C1=C(C)NC(c2ncc(F)cc2F)=N[C@@H]1c1ccc(F)cc1Cl | 16.5 µM (active) | inactive | inactive | 1.3 (inactive) | 1.02 | 0.861 | 18.6 µM (active) |  | 
3 | CC(=O)N1CCC(Nc2cc(C(=O)NC[C@H](O)CN3CCc4ccccc4C3)ncn2)CC1 | inactive | inactive | inactive | 0.665 (inactive) | 0.224 | 0.188 |  |  | 
4 | CN(C(=O)CNC(=O)/C=C/c1cccc(Cl)c1)C1CCS(=O)(=O)CC1 | inactive | inactive | inactive | -0.555 (inactive) | -0.958 | -0.957 |  |  | 
5 | CN(CCOc1ccc(-c2ccc3c(c2)OCO3)cc1C(C)(C)C)CC(=O)O | inactive | inactive | inactive | 0.446 (inactive) | 1.02 | 1.29 | 20.9 µM (active) |  | 
6 | CC1(C)SCCN(S(=O)(=O)c2ccc(OCC#CCO)cc2)[C@H]1C(=O)NO | inactive | inactive | inactive | 0.823 (inactive) | 0.238 | 0.33 |  |  | 
7 | N[C@@H]1CN(c2c(F)cc3c(=O)c(C(=O)O)cn([C@@H]4C[C@@H]4F)c3c2Cl)CC12CC2 | inactive | inactive |  | 0.751 (inactive) | 0.374 | 0.877 | inactive |  | 
8 | CCOc1ccc(-n2c([C@@H](C)N(Cc3cccnc3)C(=O)Cc3ccc(F)c(C(F)(F)F)c3)nc3ncccc3c2=O)cc1 | inactive | inactive | inactive |  |  |  | 18.6 µM (active) |  | 
9 | C/C=C(/C)C(=O)O[C@H]1C(C)=CC23C(=O)C(C=C(CO)[C@@H](O)[C@]12O)[C@H]1[C@@H](C[C@H]3C)C1(C)C (stereo partly specified) | inactive | inactive | inactive |  |  |  |  |  | 
10 | Nc1cccc2c1CN([C@H]1CCC(=O)NC1=O)C2=O | inactive | inactive |  | 0.0993 (inactive) | 0.928 | 1.07 |  | inactive | 
11 | C=CC(=O)N1C[C@H](Nc2ncnc3[nH]ccc23)CC[C@@H]1C | inactive | inactive | inactive | -0.649 (inactive) | -0.501 | -0.666 | inactive |  | 
12 | Cc1nc2cccc(N)c2c(=O)n1C1CCC(=O)NC1=O (stereo unspecified) | inactive | inactive | inactive | 1.24 (inactive) | 1.14 | 1.38 |  |  | 
13 | CNS(=O)(=O)Nc1nccc(Cc2c(C)c3ccc(Oc4ncccn4)cc3oc2=O)c1F | inactive | inactive | inactive |  | -1.08 | -1.84 |  |  | 2.75 µM (active)
14 | CC(=O)[C@]1(N)Cc2c(O)c3c(c(O)c2[C@@H](O[C@H]2C[C@H](O)[C@H](O)CO2)C1)C(=O)c1ccccc1C3=O | inactive | inactive |  | -0.249 (inactive) | -0.44 | -0.284 | 23.5 µM (active) |  | 
15 | Cc1nc(C)c(CN2CCN(C(c3ccc(F)cc3)c3ccc(F)cc3)CC2)nc1C | inactive | inactive | inactive | -0.108 (inactive) | 0.777 | 1.05 |  |  | 
16 | O=C(Cc1ccccc1)Nc1nnc(CCSCCc2nnc(NC(=O)Cc3ccccc3)s2)s1 | inactive | inactive | inactive | 1.43 (inactive) | 1.23 | 1.41 |  | inactive | 
17 | CCC(=O)OCC(=O)C1(OC(=O)CC)C(C)CC2C3CCC4=CC(=O)C=CC4(C)C3(F)C(O)CC21C (stereo unspecified) | inactive | inactive | inactive | 0.365 (inactive) | 0.623 | -0.145 |  |  | 
18 | CN[C@@H](C)C(=O)N[C@H](C(=O)N1CCC[C@H]1C(=O)Nc1snnc1-c1ccccc1)C1CCCCC1 | inactive | inactive | inactive | 1.43 (inactive) | 0.271 | -0.618 |  |  | 
19 | CC(C)(CO)n1cc(C(=O)c2cncc(NC(=O)Cc3ccc(Cl)cn3)c2)c2cnc(N)nc21 | inactive | inactive | inactive | -0.173 (inactive) | 0.879 | 0.771 | inactive |  | 
20 | CC(=O)N[C@H]1CSSC[C@@H](C(N)=O)NC(=O)[C@H](C(C)C)NC(=O)[C@H](C)NC(=O)[C@H](Cc2cnc[nH]2)NC1=O | inactive | inactive |  | -0.0315 (inactive) | -0.625 | -0.422 | inactive |  | 
21 | Ac-PHSCN-NH2 | inactive | inactive | inactive | -0.465 (inactive) | 0.449 | 0.654 |  |  | 
22 | Cc1ccc(NC(=O)[C@H]2CCCN(C(=O)c3c(C)cccc3F)[C@H]2c2ccc(NC3CCCC3)cc2)cc1C(F)(F)F | inactive |  |  | -0.612 (inactive) | 0.0404 | -0.339 | inactive |  | 
